Activity calls are given as the source filed them. The calls were made as follows: active = hit-call score of the fitted dose curve at least 0.9, where 1 is the maximum; inactive = score below 0.9.

Broadly, the AC50 is the concentration at which the activity in the assay is half-maximal.

Read-out in one assay: CYP2C8 (gene 1558)
As to the kind of experiment: LTEA_HepaRG_CYP2C8: Life Technologies and Expression Analysis (LTEA) Assay for CYP2C8 using HepaRG (AID 2283483). As to conditions: mRNA level, 48 h; actives raise or lower the signal. Put shortly:
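CYP2C8 mRNA induction or loss, by qRT-PCR normalized to ACTB/GAPDH/POLR2A, is read in HepaRG cells after 48 h treatment. Concentrations run from 100 uM down in half-log dilutions, with 0.5% DMSO as vehicle and baseline.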
Regarding `Nc1cccc(N)c1`, the result was inactive.

For `CCCC(=O)OCC`, the outcome was inactive.

As for `COc1ccc(/C=C/S(=O)(=O)NC(=O)c2ccc(C)cc2Cl)cc1`, the call was inactive.

As for `Nc1ccc(Nc2ccccc2)cc1`, the call was inactive.

As for `COc1ccc2sc(C(=O)Nc3nnn[nH]3)c(OC(C)C)c2c1`, the result was inactive.

For the compound `O=C(OC[C@H]1O[C@@H](OC(=O)c2cc(O)c(O)c(OC(=O)c3cc(O)c(O)c(O)c3)c2)[C@H](OC(=O)c2cc(O)c(O)c(OC(=O)c3cc(O)c(O)c(O)c3)c2)[C@@H](OC(=O)c2cc(O)c(O)c(OC(=O)c3cc(O)c(O)c(O)c3)c2)[C@@H]1OC(=O)c1cc(O)c(O)c(OC(=O)c2cc(O)c(O)c(O)c2)c1)c1cc(O)c(O)c(OC(=O)c2cc(O)c(O)c(O)c2)c1`, the AC50 was 15.2 µM (active).

As to `O=C1CCC(N2C(=O)c3ccccc3C2=O)C(=O)N1` (stereo not drawn), the outcome was inactive.

Turning to `COCCOc1cc2cc(C(=O)NC3CCN(C(C)C)CC3)n(CC(=O)Nc3ccc(Cl)cn3)c2cn1`, the AC50 is 61.8 µM (active).

Take `CC(O)CN(CCN(CC(C)O)CC(C)O)CC(C)O` (stereo not drawn): the AC50 is 12.6 µM (active).

With `C[C@](N)(Cc1ccc(O)c(O)c1)C(=O)O`, the compound was called inactive.

As to `O=C(O)c1cccc(N(Cc2cccnc2)c2ccc(OC(F)F)c(OC(F)F)c2)c1`, the outcome was inactive.

Consider `O=C(O)CCN(C1(C(=O)NO)CCCC1)S(=O)(=O)c1ccc(Oc2ccc(F)cc2)cc1`, for which the compound was called inactive.

Consider `CC[C@H]1CC[C@H](NCc2cc3c(cc2OC)[C@H]2C[C@H]2C(=O)N3C)[C@H](c2ccccc2)N1`, for which the AC50 is 11.1 µM (active).

In the case of `C1N2CN3CN1CN(C2)C3`, the outcome was inactive.

Consider `CCOCCO`, for which the call was inactive.

Consider `Nc1nc2ncc(CNc3ccc(C(=O)N[C@@H](CCC(=O)O)C(=O)O)cc3)nc2c(=O)[nH]1`, for which the result was inactive.

For the compound `CC(C)CCCCCCCOC(=O)CCCCC(=O)OCCCCCCCC(C)C`, the call was inactive.

For the compound `Fc1ccccc1[C@@H](F)COC1CCC(Nc2ncnc3[nH]ncc23)CC1` (stereo partly drawn), the result was inactive.

For the compound `COC(=O)c1ccccc1O`, the call was inactive.

For the compound `O=C(O)CC(O)C(=O)O` (stereo not drawn), the compound was classed as inactive.

For the compound `COC(=O)c1c(Cl)c(Cl)c(C(=O)OC)c(Cl)c1Cl`, the compound was classed as inactive.

With `CC(C)=CCCC(C)CCO` (stereo not drawn), the compound was classed as inactive.

For `O=P(OC(CCl)CCl)(OC(CCl)CCl)OC(CCl)CCl`, the AC50 was 89.6 µM (active).

`CC(C)CCO`: the outcome was inactive.

As for `O=c1[nH]c2ccc(S(=O)CCN3CCC(Cc4ccc(F)cc4)CC3)cc2o1` (stereo not drawn), the AC50 was 78.5 µM (active).

As to `On1ccccc1=S`, the result was inactive.

`C1=CCCC=CCCC=CCC1`: the outcome was inactive.

Regarding `CCCCCCCCCCCCc1ccccc1`, the result was inactive.

As for `CCCCCCCCCCCCCCCO`, the result was inactive.

Read-out in the next assay: CYP2C9 (gene 1559)
As to the kind of experiment: LTEA_HepaRG_CYP2C9: Life Technologies and Expression Analysis (LTEA) Assay for CYP2C9 using HepaRG (AID 2283484). The settings on record: mRNA level, 48 h; actives raise or lower the signal. Put shortly:
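Cells plated 48 h, switched to serum-free induction medium, then treated in duplicate for 48 h at eight concentrations (max 100 uM, 0.5% DMSO). RNA then analysed by qRT-PCR for CYP2C9; curves fitted in both directions relative to DMSO.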
With `Nc1cccc(N)c1`, the compound was called inactive.

Consider `CCCC(=O)OCC`, for which the result was inactive.

For `COc1ccc(/C=C/S(=O)(=O)NC(=O)c2ccc(C)cc2Cl)cc1`, the result was inactive.

Consider `Nc1ccc(Nc2ccccc2)cc1`, for which the result was inactive.

Regarding `COc1ccc2sc(C(=O)Nc3nnn[nH]3)c(OC(C)C)c2c1`, the AC50 is 50 µM (active).

For `O=C(OC[C@H]1O[C@@H](OC(=O)c2cc(O)c(O)c(OC(=O)c3cc(O)c(O)c(O)c3)c2)[C@H](OC(=O)c2cc(O)c(O)c(OC(=O)c3cc(O)c(O)c(O)c3)c2)[C@@H](OC(=O)c2cc(O)c(O)c(OC(=O)c3cc(O)c(O)c(O)c3)c2)[C@@H]1OC(=O)c1cc(O)c(O)c(OC(=O)c2cc(O)c(O)c(O)c2)c1)c1cc(O)c(O)c(OC(=O)c2cc(O)c(O)c(O)c2)c1`, the AC50 was 10.4 µM (active).

For the compound `O=C1CCC(N2C(=O)c3ccccc3C2=O)C(=O)N1` (stereo not drawn), the outcome was inactive.

In the case of `COCCOc1cc2cc(C(=O)NC3CCN(C(C)C)CC3)n(CC(=O)Nc3ccc(Cl)cn3)c2cn1`, the AC50 is 62.2 µM (active).

With `CC(O)CN(CCN(CC(C)O)CC(C)O)CC(C)O` (stereo not drawn), the compound was called inactive.

Turning to `C[C@](N)(Cc1ccc(O)c(O)c1)C(=O)O`, the result was inactive.

Turning to `O=C(O)c1cccc(N(Cc2cccnc2)c2ccc(OC(F)F)c(OC(F)F)c2)c1`, the outcome was inactive.

On to `O=C(O)CCN(C1(C(=O)NO)CCCC1)S(=O)(=O)c1ccc(Oc2ccc(F)cc2)cc1`, for which the call was inactive.

For `CC[C@H]1CC[C@H](NCc2cc3c(cc2OC)[C@H]2C[C@H]2C(=O)N3C)[C@H](c2ccccc2)N1`, the compound was classed as inactive.

As for `C1N2CN3CN1CN(C2)C3`, the compound was classed as inactive.

As to `CCOCCO`, the outcome was inactive.

On to `Nc1nc2ncc(CNc3ccc(C(=O)N[C@@H](CCC(=O)O)C(=O)O)cc3)nc2c(=O)[nH]1`, for which the compound was called inactive.

Turning to `CC(C)CCCCCCCOC(=O)CCCCC(=O)OCCCCCCCC(C)C`, the call was inactive.

On to `Fc1ccccc1[C@@H](F)COC1CCC(Nc2ncnc3[nH]ncc23)CC1` (stereo partly drawn), for which the AC50 was 37.7 µM (active).

For `COC(=O)c1ccccc1O`, the call was inactive.

Turning to `O=C(O)CC(O)C(=O)O` (stereo not drawn), the result was inactive.

For the compound `COC(=O)c1c(Cl)c(Cl)c(C(=O)OC)c(Cl)c1Cl`, the call was inactive.

On to `CC(C)=CCCC(C)CCO` (stereo not drawn), for which the result was inactive.

As for `O=P(OC(CCl)CCl)(OC(CCl)CCl)OC(CCl)CCl`, the AC50 was 76.3 µM (active).

For `CC(C)CCO`, the outcome was inactive.

Take `O=c1[nH]c2ccc(S(=O)CCN3CCC(Cc4ccc(F)cc4)CC3)cc2o1` (stereo not drawn): the AC50 is 71.1 µM (active).

As to `On1ccccc1=S`, the call was inactive.

As to `C1=CCCC=CCCC=CCC1`, the outcome was inactive.

Consider `CCCCCCCCCCCCc1ccccc1`, for which the compound was called inactive.

For `CCCCCCCCCCCCCCCO`, the call was inactive.

For the origin of these results see PubChem BioAssay (EPA / NIEHS).
